# From PubChem BioAssay
# Plk1 PBD FP – blocks phosphopeptide binding to human Plk1 polo box domain | actives 0.13% (n = 97,000) | P53350 | inhibition, %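 (tested at about 20 µM)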 | Plk1 PBD phosphopeptide binding, fluorescence polarization; in the data active = inhibition above about 34%, passing the limit was not always enough
# CYP2C19 act – cytochrome P450 2C19 (human) activation; activation factor at 5 µM; 96,000 tested, under 10 active; recombinant CYP2C19, luciferin-H EGE luminescence; stronger effect = higher value; 0 = fully inhibited enzyme, 1 = untreated enzyme;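 active = activation factor of at least 2 at 5 µM in the primary screen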;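 note: 0 = wells with 2.5 mM tranylcypromine and 1 = vehicle-only wells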
# CYP2C9 inh – blocks human cytochrome P450 2C9; inhibition, % at 5 µM; P11712; CYP2C9 Supersomes, luciferin-H conversion, luminescence; actives 20% (n = 96,000);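 active = blocking of liver enzyme CYP2C9 beyond about 50% at 5 µM, limit read from the data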
# Target sequence (P11712 whole entry, looked up): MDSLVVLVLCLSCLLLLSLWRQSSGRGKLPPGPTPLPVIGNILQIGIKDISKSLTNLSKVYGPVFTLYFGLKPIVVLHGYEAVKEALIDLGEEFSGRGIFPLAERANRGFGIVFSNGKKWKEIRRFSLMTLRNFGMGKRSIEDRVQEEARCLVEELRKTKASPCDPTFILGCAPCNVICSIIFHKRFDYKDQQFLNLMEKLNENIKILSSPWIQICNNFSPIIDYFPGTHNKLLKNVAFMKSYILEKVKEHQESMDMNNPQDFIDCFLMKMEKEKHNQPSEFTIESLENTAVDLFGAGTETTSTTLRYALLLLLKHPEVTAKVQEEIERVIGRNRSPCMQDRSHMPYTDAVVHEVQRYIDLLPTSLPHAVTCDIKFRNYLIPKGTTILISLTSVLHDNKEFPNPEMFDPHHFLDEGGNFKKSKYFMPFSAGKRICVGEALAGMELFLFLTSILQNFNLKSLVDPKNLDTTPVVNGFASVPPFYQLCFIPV
# PLK1 kinase inh – blocks human PLK1 kinase activity; P53350; recombinant PLK1 kinase, TR-FRET peptide phosphorylation; inhibition, % at 10 µM; actives 0.53% (n = 97,000); AID 619;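 active = inhibition of 50% or more in the single-concentration screen; inactive = inhibition below 50%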;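 note: 0% = DMSO max control and 100% = H-89 dihydrochloride min control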
# CYP2C9 act – activators of human CYP2C9 | P11712 | actives 1.4% (n = 96,000) | activation factor at 5 µM | recombinant CYP2C9, luciferin-H conversion, luminescence; stronger effect = higher value; factor 1 = untreated enzyme, 0 = blocked;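 active = activation factor of 2 or more for CYP2C9 at a 5 µM dose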;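 note: 0 = sulfaphenazole-blocked wells and 1 = vehicle-only wells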
# CYP2C19 inhib – inhibitors of human CYP2C19; CYP2C19 Supersomes, luciferin-H EGE luminescence, 30 min; AID 778; actives 21% (n = 96,000); inhibition, % at 5 µM; P33261;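 active = CYP2C19 inhibition above a set limit at 5 µM in the primary screen, cut at about 50% in these data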;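 note: plate controls were negative control wells for no effect and 2.5 mM tranylcypromine positive control for full effect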
# * = called active by the depositor; · = no result shown. A selection: hits, their analogues and other compounds. The true share with any hit is near 28%.
SMILES,Plk1 PBD FP,CYP2C19 act,CYP2C9 inh,PLK1 kinase inh,CYP2C9 act,CYP2C19 inhib
CC(C)OC(=O)c1c(NC(=O)c2cnn3c2NC(c2ccccc2)CC3C(F)(F)F)sc2c1CCCC2 (stereo not given),5,1,23,-8,0.8,-1
CC(Nc1cc(N2CCCC2)ccc1[N+](=O)[O-])c1ccccc1 (stereo not given),-7,1,7,-8,0.9,-4
COc1cccc(C2=CC(c3cccc(OC)c3OC)n3nnnc3N2)c1 (stereo not given),·,0,90*,·,0.1,98*
CCOC(=O)c1cnc(Nc2nc3ccccc3o2)nc1CN1CCN(C)CC1,1,1,-5,-9,1,4
CCOC(=O)C1=C(C)NC(=O)NC1c1cc2c(cc1Br)OCO2 (stereo not given),-4,·,·,-3,·,·
CCOc1cc(C2Nc3ccccc3C(=O)N2c2ccccc2)ccc1O (stereo not given),10,0.4,96*,-7,0,62*
CC(CCc1ccco1)NC(=O)Nc1cccc(F)c1 (stereo not given),3,0.2,83*,-13,0.2,84*
COc1ccccc1NC(=O)NS(=O)(=O)c1ccc(C)cc1,-37,1,47,10,0.5,1
CC1CCCCC1N1CCN(C(=O)c2cccc(F)c2)CC1 (stereo not given),-10,1,2,-5,1,3
COc1ccc(OC)c(C(=O)c2ccc(C(=O)c3cc(OC)ccc3OC)cc2)c1,-15,0.9,36,-9,0.6,7
O=C1c2ccccc2C(=O)N1Cc1nc(-c2ccncc2)no1,·,0.1,84*,·,0.2,92*
Cc1nnc(NC(=O)CCC(=O)N2CCN(CCc3ccccc3)CC2)s1,·,1,2,·,1,2
COc1ccc(N(CC(=O)Nc2cccc(SC)c2)S(C)(=O)=O)cc1Cl,8,0.4,13,-6,0.9,59*
CCOC(=O)C1C(=O)C=C(c2ccc([N+](=O)[O-])cc2)CC1c1ccccc1 (stereo not given),-33,0.2,75*,-12,0.3,76*
NC(=O)N1CC(O)CC1C(=O)Nc1ccc(Cl)c(Cl)c1 (stereo not given),31,·,·,-6,·,·
CCn1c(CNC(=O)Cc2ccc(OC)cc2)nnc1SCC(=O)NC1CCCCC1,5,0.9,27,0,0.7,14
N#Cc1c(N)oc(-c2ccccc2)c1-c1ccccc1,·,0.3,56*,·,0.4,75*
CCc1cc2c(=O)n(N)c(CCC(=O)O)nc2s1,4,1.1,-4,-2,1,-6
Cc1cccc(-c2nnc(SCC(=O)Nc3nc4c(s3)CCCC4)n2C)c1,16,·,·,-10,·,·
CCCn1nnnc1NC(=O)c1ccc(C)cc1Cl,27,0.6,26,-8,0.7,38
CC(C)OC(=O)N(C)c1ccc(C(O)(C(F)(F)F)C(F)(F)F)cc1,-3,0.1,75*,-1,0.2,85*
O=C(NCC(=O)N(Cc1ccco1)C(C(=O)NC1CCCCC1)c1cccnc1)c1cccs1 (stereo not given),-28,0.4,29,-4,0.7,57*
COc1cccc(C(=O)OCn2nnc3ccccc3c2=O)c1,2,0.2,12,-13,0.9,81*
Cc1cc(C)cc(NS(=O)(=O)c2cnc(Cl)c(Cl)c2)c1,33,0,86*,-5,0.1,100*
Cn1c(=O)c2c(SCC(=O)N3CCCc4ccccc43)nc(CC(C)(C)C)nc2n(C)c1=O,34,·,·,-13,·,·
SMILES,Plk1 PBD FP,CYP2C19 act,CYP2C9 inh,PLK1 kinase inh,CYP2C9 act,CYP2C19 inhib
CC(C)(C)NC(=O)COC(=O)c1cncc(Br)c1,-21,0.9,-5,-7,1,6
C=CCN(CC=C)C(=O)c1ccccc1NC(=O)c1ccccc1C,12,0.5,8,-5,0.9,51*
N#CCc1ccc(C(=O)c2ccccc2F)s1,-31,0.7,4,-4,1,25
CCOC(=O)N1CCN(C(=O)c2ccc(N(Cc3ccccc3)S(C)(=O)=O)cc2)CC1,-4,0.3,90*,4,0.1,68*
COc1cccc2sc(NC(=O)c3ccc(S(=O)(=O)N4CCOCC4)cc3)nc12,28,0.4,86*,-2,0.1,64*
COc1cccc(OC)c1OCCCc1c(C)n[nH]c1C,-6,0.5,-90,1,1.9,47
CCn1c(C(=O)N2CCc3ccccc3C2)cc2oc3ccccc3c21,5,0.4,53*,-20,0.5,55*
Cc1cccc2cc(C(c3nnnn3CC3CCCO3)N3CCOCC3)c(=O)[nH]c12 (stereo not given),-17,1,-4,0,1,-4
CCOC(=O)Cn1c(C)c(C#N)c2ccccc21,-19,0.4,50*,-1,0.5,57*
C=CCNC(=O)c1onc(CSc2ccccc2CC)c1C(=O)O,-28,1,80*,-10,0.2,4
CCn1nccc1C(=O)Nc1ccc(Cl)cc1Cl,-20,0.4,34,0,0.7,63*
Cc1nn(Cc2ccccc2)c(C)c1CCC(=O)O,-7,1,-4,-3,1,5
CN(C)C(=O)CCc1nc(-c2ccc(C(C)(C)C)cc2)no1,3,0.9,16,0,0.8,10
O=C(Cc1ccccc1)CC1(O)C(=O)Nc2ccccc21 (stereo not given),1,0.9,-30,-12,1.3,12
CCCOc1ccccc1C1NC(=O)NC(C)=C1C(=O)OCCOC (stereo not given),-2,0.5,22,-7,0.8,54*
COc1cccc(-c2noc(N)c2C#N)c1,8,0.9,11,10,0.9,10
CCOC(=O)C1=C(C)N=C2c3ccccc3C(=O)C2C1c1ccccc1 (stereo not given),14,0.8,56*,-12,0.4,17
C=CCn1c(O)c(N=NC(=O)CNC(=O)/C=C/c2ccco2)c2ccccc21,3,0.5,71*,-11,0.3,49
Cc1nc2ccccc2n1C1CC(=O)N(N(C)C)C1=O (stereo not given),4,1,9,-14,0.9,-2
CCOc1ccc(N2C(=O)CC(N3CCN(c4ccc(C(=O)c5ccncc5)cc4)CC3)C2=O)cc1 (stereo not given),-17,·,·,-3,·,·
CCCCCOP(=O)(OCCCCC)C1(NS(=O)(=O)c2ccccc2)C=CC(=O)c2ccccc21 (stereo not given),-1,0.9,56*,-7,0.4,8
O=C(Oc1cccc2c(OC(=O)N3CCCC3)cccc12)N1CCCC1,1,·,·,-7,·,·
CCOC(=O)c1ccc(N2C(=O)CC(Nc3ccc(CCO)cc3)C2=O)cc1 (stereo not given),2,0.8,40,-3,0.6,18
